Hit rate of the full screen: of about 2,200 compounds, about 1,200 (55%) were called active. The limit is not given here; nearly all actives have IC50 up to about 92 µM. The set was probably picked from earlier hits. Some of the results follow.
Test: counter assay for TAg ATPase ADP read-out – biochemical, ADP-Hunter, fluorescence, counter-screen (AID 2501);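 also: purified T antigen ATPase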
Conditions: series mostly up to 100 µM

SMILES | IC50
CCOC(=O)C1(Cc2ccc(Cl)cc2)CCN(C(=O)CCc2ccncc2)CC1 | inactive
COc1ccccc1-n1c(-c2cc(-c3ccco3)[nH]n2)n[nH]c1=S | inactive
O=C1CCCC(O)=C1N=Nc1ccc(C(=O)O)cc1 | inactive
N#CCCn1nc(-c2ccc(Br)cc2)cc1Nc1ccccc1NC(=O)C(F)(F)F | inactive
COc1cccc(CNC(=O)Cc2ccc(Br)cc2)c1 | inactive
Cc1nc(N)sc1N=Nc1c(C)n(C)n(-c2ccccc2)c1=O | 10.3 µM (active)
OC1CCN(C(=S)Nc2ccc(Nc3ccccc3)cc2)CC1 | 2.9 µM (active)
COC/C=C/C1=CC2=CC(=O)C(C)(OC(=O)CCC(=O)OC)C(=O)C2=CO1 (centres undefined) | inactive
CCCSC1=N/C(=C\C=C\c2ccco2)C(=O)S1 | inactive
COc1cccc2c(=O)n(CC(=O)Nc3ccccc3F)ccc12 | inactive
O=c1c(-c2ccc([N+](=O)[O-])cc2)coc2c(O)c(O)ccc12 | 11.1 µM (active)
C/C(=N\NC(=O)CSCc1ccc([N+](=O)[O-])cc1)c1ccccc1 | inactive
O=C(O)[C@H]1CCCC[C@H]1C(=O)Nc1ccc(Nc2ccccc2)cc1 | 3.86 µM (active)
CC(=O)Oc1ccc(C(=O)OCC(=O)c2c(N)n(C)c(=O)n(C)c2=O)cc1OC(C)=O | 5.13 µM (active)
Nc1ccc2nc(-c3cccs3)[nH]c2c1 | 3.65 µM (active)
Nc1ccc(OCC(O)C[n+]2ccc(CCS(=O)(=O)[O-])cc2)cc1 (centres undefined) | 4.65 µM (active)
Cc1ccc(C2C=NN(c3ccccc3)C2=O)cc1 (centres undefined) | 12.2 µM (active)
O=C(NN1C(=O)/C(=C/c2cc([N+](=O)[O-])ccc2O)SC1=S)c1ccccc1O | inactive
CN(C)c1ccc(C(=O)c2ccc(N(C)C)c(N)c2)cc1N | 4.76 µM (active)
O=C(O)CCC(=O)Nc1ccc(SSc2ccc(NC(=O)CCC(=O)O)cc2)cc1 | inactive
CC(C)c1ccc(S(=O)(=O)N2CCN(CC(=O)c3ccc(O)c(O)c3)CC2)cc1 | 5.79 µM (active)
Cn1c(=O)oc2cc(S(=O)(=O)Nc3ccc(O)cc3)ccc21 | 3.81 µM (active)
C/C(CC(=O)Nc1ccc(N(C)C)cc1)=N\NC(=O)c1ccncc1 | 7.2 µM (active)
COc1ccc2c(c1)-c1nc(/N=C/c3ccc(O)c(OC)c3)sc1CC2 | 3.97 µM (active)
COC(=O)Nc1ccc(S(=O)(=O)N2CCCC(C(=O)N3CCOCC3)C2)cc1 (centres undefined) | inactive
O=c1c2ccccc2[nH]c2ccc(O)cc12 | 5.13 µM (active)

SMILES | IC50
Cc1cc([N+](=O)[O-])nn1CC(=O)NCc1ccccc1 | inactive
COC1=C/C(=C/c2c(N)n3nc(CC(=O)N4CCCCC4)sc3nc2=O)C=CC1=O | 7.89 µM (active)
O=C(O)/C=C/C(=O)c1ccc2c(c1)CCc1ccccc1-2 | inactive
CCOC(=O)C1CCN(c2ncnc3c2nnn3Cc2ccccc2Cl)CC1 | inactive
COc1cc(C(=O)N/N=C2\CCS(=O)(=O)c3ccc(F)cc32)cc(OC)c1OC | inactive
COc1ccc(NC2CCCN(C(=O)CCCn3cncn3)C2)cc1 (centres undefined) | 11.5 µM (active)
Cc1c(C=NCCOCc2ccccc2)cnn1C | inactive
COc1cc(/C=N/N2C(=O)C3C4C=CC(CC4)C3C2=O)ccc1O (centres undefined) | 5.67 µM (active)
CCOc1cc(/C=N/NC(=O)Nc2ccccc2)ccc1O | 9.13 µM (active)
Cc1cc(C)c(S(=O)(=O)c2ccccc2Cl)c(Cl)n1 | inactive
COc1cc(/C=N/Nc2ccnc(=O)[nH]2)ccc1O | 5.01 µM (active)
O=C(Nn1cnnc1)C1Cc2ccccc2CN1S(=O)(=O)c1ccc(F)cc1 (centres undefined) | inactive
Cc1c(NC(=O)CN2CCN(c3ccc(O)cc3)CC2)c(=O)n(-c2ccccc2)n1C | 8.18 µM (active)
CSC1=NS(=O)(=O)c2c(C)nn(C)c2S1 | inactive
CCn1c(C)nc2cc(C(=O)N/N=C/c3ccc(OC)c(O)c3)ccc21 | 3.58 µM (active)
COc1cccc(/C=N/N2CCN(c3ccncc3S(=O)(=O)N3CCCCC3)CC2)c1 | inactive
Cc1ccc(NC(=O)COc2ccc(/C(N)=N/O)cc2)cc1C | 29.6 µM (active)
CN1/C(=C\C=N\NC(=O)c2ccc(O)cc2)C(C)(C)c2ccccc21 | 8.51 µM (active)
O=C(CCCN1C(=O)/C(=C\c2ccco2)SC1=S)Nc1ccc(O)cc1C(=O)O | inactive
COc1cc(/C(C)=N/NC(=O)CSc2nnc(C)s2)ccc1O | 8.44 µM (active)
O=C1NN(c2ccccc2)C(=O)/C1=C/c1ccc(-c2cccc(C(=O)O)c2)o1 | 14.1 µM (active)
Cc1sc2nc(CSCC(=O)N(C)CC(=O)Nc3ccc(F)cc3)[nH]c(=O)c2c1C | inactive
Clc1cc(NCc2cccs2)ccc1N1CCOCC1 | 31.5 µM (active)
C=CC(=O)Oc1ccc(N2Cc3ccccc3C2=O)cc1 | 8.19 µM (active)
CC(C)N1CC(C(=O)O)CC1=O (centres undefined) | inactive
C=CS(=O)c1sc(Cl)c(N2CCOCC2)c1[N+](=O)[O-] (centres undefined) | inactive

SMILES | IC50
OC1CN=C2CCCc3c2n(c2ccc(Cl)cc32)C1 (centres undefined) | inactive
O=c1[nH]sc2ccccc12 | inactive
c1nc2sc3c(c2c2nnnn12)CCC3 | inactive
COc1ccccc1N/C=C/C(=C(C#N)C#N)N(C)C | inactive
COC/C=C/C1=CC2=CC(=O)C(C)(O)C(=O)C2=CO1 (centres undefined) | inactive
COc1cc(/C=c2\sc3n(c2=O)CCCN=3)ccc1O | 4.98 µM (active)
NNC(=O)c1sc2cc(C(F)(F)F)cnc2c1-c1ccccn1 | inactive
Oc1cccc(/C=N/NC(=S)NCCN2CCOCC2)c1O | 7.38 µM (active)
Cc1ccc(S(=O)(=O)CCSC(=N)N)cc1 | inactive
O=S(=O)(c1cccs1)N1CN(CC2CCCO2)c2nc3ccccc3nc21 (centres undefined) | inactive
Oc1ccc2[nH]ccc2c1 | 2.23 µM (active)
O=C1NN(c2ccccc2)C(=O)/C1=C/c1ccc(-c2ccc(C(=O)O)cc2)o1 | 13.4 µM (active)
Cc1ccc2nsnc2c1NS(=O)(=O)c1c(C)ccc2nsnc12 | inactive
COc1cc(/C=N/NC(=O)c2cc(C3CC3)[nH]n2)ccc1O | 3.26 µM (active)
OC(COc1ccc2cc(Br)ccc2c1)CN1CCCC1 (centres undefined) | inactive
O=C(O)c1ccc(-c2ccc(O)c(F)c2)cc1 | 7.49 µM (active)
COc1ccccc1NC(=O)c1c([N+](=O)[O-])cnn1C | inactive
COc1cc(-c2csc(C)n2)ccc1O | 3.58 µM (active)
COc1cccc(-n2cnnn2)c1 | inactive
COCc1cc(=O)n2[nH]c(-c3ccsc3-n3c(C)ccc3C)cc2n1 | inactive
CCCNC(=O)c1ccc2c(=O)c(O)c(-c3cccc(Br)c3)[nH]c2c1 | inactive
Cc1ccc(C2C(C#N)=C(N)Oc3c2oc(CO)cc3=O)o1 (centres undefined) | inactive
Cc1cc(-c2nnc(SCc3ccccn3)o2)no1 | inactive
O=C1COc2ccc(C(=O)COC(=O)/C=C/c3ccc(Br)o3)cc2N1 | inactive
COc1ccc([C@@H]2[C@@H]3C(=O)N(C(C)(C)C)C(=O)[C@@H]3[C@]3(C)C(=O)N(c4ccc(C)cc4)C(=O)N23)cc1 | inactive
CC(=O)Nc1ccccc1O | 2.63 µM (active)

SMILES | IC50
Cc1cc(N/N=C/c2ccc(O)cc2O)nc(N2CCOCC2)n1 | 22.7 µM (active)
COc1ccc(-c2c(C)n([O-])c3c([n+]2=O)CCCCC3)cc1OC | inactive
Cc1ccc(C2(CCNCc3ccco3)CCOC(C(C)C)C2)cc1 (centres undefined) | inactive
C=CCSc1nc(N)c(NC(=O)c2ccco2)c(=O)[nH]1 | inactive
COc1ccc2nc3ccccc3nc2c1N | 19.9 µM (active)
CC(=O)CSc1nc(C(F)(F)F)cc(=O)n1-c1ccccc1 | inactive
COc1cc([N+](=O)[O-])cc(/C=N/NC(=O)CC#N)c1O | inactive
COc1cc(Cn2c(-c3ccc(O)c(OC)c3)nc3ccccc32)ccc1O | 0.9 µM (active)
Cc1ccc(S(=O)(=O)Nc2cc(NC(=O)CN3CCOCC3)ccc2Cl)cc1 | inactive
O=C(Nc1cccc(NC(=O)c2ccco2)c1)c1ccc([N+](=O)[O-])cc1 | inactive
CN(C)c1ccc(N2CC(C)(C)C2=O)cc1 | 3.63 µM (active)
CCc1cccc2c(C(=O)CN3C(=O)NC(C)(c4cccc5ccccc45)C3=O)c[nH]c12 (centres undefined) | inactive
CCN(CC)c1ccc(NC(=O)c2ccccc2F)cc1 | 4.71 µM (active)
CCOC(=O)CN(C(=O)CSc1nnc2c(n1)[nH]c1ccccc12)c1ccccc1 | inactive
Nc1ccc(-n2nncc2-c2ccc(Cl)cc2)cc1 | inactive
COCCCNc1nnc(Cc2ccc(Cl)cc2)c(=O)[nH]1 | inactive
Cc1cccc(N=C2NC(=O)/C(=C/C=C/c3ccco3)S2)c1 | inactive
O=Nc1ccc(NOC(=O)c2ccccc2Br)cc1 | 22.1 µM (active)
CS(=O)(=O)c1ccc(NC(=O)CCN2C(=O)C3CCCCC3C2=O)cc1 (centres undefined) | inactive
NNC(=O)c1ccc(CN2CCCCC2)o1 | inactive
COc1cc(/C=N/NC(=O)NC2CCCCC2)ccc1O | 3.75 µM (active)
C/C=C/c1cc(CN2CCN(c3ccc(OC)cc3)CC2)c(O)c(OC)c1 | 32.1 µM (active)
CCn1c(SCc2ccc(C(=O)Nc3nccs3)cc2)nnc1-c1ccc(NC(C)=O)cc1 | inactive
O=C(CN1CCN(c2ccc(O)cc2)CC1)Nc1ccc2c(c1)OCCO2 | 6.55 µM (active)
Nc1c(/C=C2/C=CC(=O)C(O)=C2)c(=O)nc2sc(CC(=O)N3CCCCC3)nn12 | 10.5 µM (active)
O=C(O)c1ccc(NS(=O)(=O)c2ccc3c(c2)C2C=CCC2C(c2ccccc2F)N3)cc1 (centres undefined) | inactive

From PubChem BioAssay AID2501 (Southern Research Specialized Biocontainment Screening …, 2010)
